Activity calls are given as the source filed them. Rule for the calls: active = hit-call score of the fitted dose curve at least 0.9, where 1 is the maximum; inactive = score below 0.9.

CCAAT/enhancer-binding protein beta (Homo sapiens), sequence (P17676 whole entry, looked up): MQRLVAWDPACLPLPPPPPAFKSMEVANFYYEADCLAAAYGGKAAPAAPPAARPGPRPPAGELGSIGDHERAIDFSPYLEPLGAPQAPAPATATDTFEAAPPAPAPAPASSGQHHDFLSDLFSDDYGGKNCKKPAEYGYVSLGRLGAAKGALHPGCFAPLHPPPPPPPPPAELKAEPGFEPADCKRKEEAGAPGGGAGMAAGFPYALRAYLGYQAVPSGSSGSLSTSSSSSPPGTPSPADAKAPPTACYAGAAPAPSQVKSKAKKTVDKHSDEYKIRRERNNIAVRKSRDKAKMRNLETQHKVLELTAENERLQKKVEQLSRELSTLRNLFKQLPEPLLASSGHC

The assay concerns the target CCAAT/enhancer-binding protein beta (Homo sapiens) (UniProt P17676). Put plainly: ATG_C_EBP_CIS: Attagene CIS-FACTORIAL HepG2 Assay for human CCAAT/Enhancer Binding Protein (C/EBP) beta (AID 2282927). Particulars: HepG2 Attagene cis-factorial transcription factor reporter; actives raise or lower the signal. The protocol: ATG_CIS is a cell-based, multiplexed-readout assay that uses HepG2, a human liver cell line, with measurements taken at 24 hours after chemical dosing in a 24-well plate.ATG_C_EBP_CIS is one of 52 assay component(s) measured or calculated from the ATG_CIS assay. It is designed to make measurements of mRNA induction, a form of inducible reporter, as detected with fluorescence intensity signals by Reverse transcription polymerase chain reaction (RT-PCR) and Capillary electrophoresis technology.Data from the assay component ATG_C_EBP_CIS was analyzed into 1 assay endpoint. This assay endpoint, ATG_C_EBP_CIS, was analyzed with bidirectional fitting relative to DMSO as the negative control and baseline of activity. Using a type of inducible reporter, measures of mRNA for gain or loss-of-signal activity can be used to understand the reporter gene at the transcription factor-level as they relate to the gene CEBPB. Furthermore, this assay endpoint can be referred to as a primary readout, because this assay has produced multiple assay endpoints where this one serves a reporter gene function. To generalize the intended target to other relatable targets, this assay endpoint is annotated to the dna binding intended target family, where the subfamily is basic leucine zipper.
Human liver HepG2 cells are transiently transfected with multiple reporter transcription units (MRTUs) in 6-well plates using FuGene 6 reagent (Roche; 3 ml FuGene/1 mg DNA). The MRTU constructs are regulated by a cis-regulating element (promoter). […] A major difference between the CIS and TRANS system is that in CIS activities of endogenous TFs are measured, whereas the TRANS assay evaluates changes in activities of exogenous, chimeric NR-Gal4 proteins. […] At the end of 24 hour incubation, total RNA was isolated using TriZol reagent (Invitrogen). The isolated RNA is then reverse-transcribed using oligo(dT) primer and Mo-MLV reverse transcriptase (Invitrogen) with DNAse I (Ambion) treatment for 30 min. The one-tenth of the produced cDNA was amplified by PCR using Taq DNA polymerase (Invitrogen) and two reporter sequence-specific primers. The PCR products were fluorescently labeled by primer extension with 6-arboxyfluorescein (6-FAM) 5'-labeled reporter sequence-specific primer (2 min at 95 C, 20 s at 68 C and 10 min at 72 C) and these products were digested with 5U of HpaI (New England Biolabs) for 2h at 37 C. The fragments were purified using Qiaquick PCR columns (Qiagen), analyzed on an ABI 3130xL genetic analyzer (Applied Biosystems) with peak positions identified by using a set of X-rhodamine (ROX)-labeled MapMarker1000 molecular weight standards (BioVentures). The raw capillary electrophoresis data was processed using Attagraph software (Attagene).
On to `CC(C)CCCCCCCCCCCCCCC(=O)O`, for which the result was inactive.

As for `O=C1OC(=O)c2c(Cl)c(Cl)c(Cl)c(Cl)c21`, the outcome was inactive.

For `C#CC(C)(O)CC(C)C` (stereo not given), the result was inactive.

Take `C1CCOC1`: the outcome was inactive.

Take `CCC1(c2ccccc2)C(=O)NCNC1=O`: the result was inactive.

Regarding `CCOC(=O)CCc1ccccc1`, the result was inactive.

As to `COc1cc(CCC(C)=O)ccc1O`, the result was inactive.

On to `CCCCCCCCCCCCN1CCCCCC1=O`, for which the result was inactive.

As to `C[C@@H]1CCN(C(=O)[C@H](CCCN=C(N)N)NS(=O)(=O)c2cccc3c2NC[C@H](C)C3)[C@@H](C(=O)O)C1`, the outcome was inactive.

On to `CS(=O)(=O)OCCCCOS(C)(=O)=O`, for which the outcome was inactive.

Take `Cc1ccc2c(c1)C(=O)OC2=O`: the outcome was inactive.

As for `O=C(O)CCCCCCCCCCCC(=O)O`, the result was inactive.

Regarding `CCCC(=O)C(CC)Sc1ccoc1C` (stereo not given), the outcome was inactive.

For `C[C@H](CCC(=O)NCC(=O)O)[C@H]1CC[C@H]2[C@@H]3[C@H](O)C[C@@H]4C[C@H](O)CC[C@]4(C)[C@H]3C[C@H](O)[C@]12C`, the outcome was inactive.

Take `Cc1cccc(Nc2ccccc2)c1`: the result was inactive.

For the compound `CCN(CC)C(=O)N(CC)CC`, the result was inactive.

For the compound `CN(C)c1cccc(O)c1`, the outcome was inactive.

`Nc1ccccc1[N+](=O)[O-]`: the outcome was inactive.

For the compound `COC(=O)c1ccc(OC)cc1`, the result was inactive.

In the case of `CCCCCCCC(=O)OCCCCCC`, the outcome was inactive.

As for `CC[N+](C)(CC)CC`, the result was inactive.

Turning to `OCCCCC(O)CO` (stereo not given), the outcome was inactive.

Regarding `CCCCCC(=O)CC`, the outcome was inactive.

Turning to `C=C[Si]1(C)O[Si](C)(C=C)O[Si](C)(C=C)O[Si](C)(C=C)O1` (stereo not given), the result was inactive.

As for `CC(C)(C)CC(C)(C)c1ccc(OCCOCC[N+](C)(C)Cc2ccccc2)cc1`, the outcome was inactive.

On to `O=P(O)(O)O`, for which the outcome was inactive.

For `CCCCCCCC(=O)OCC(O)CO` (stereo not given), the result was inactive.

Take `Cc1ncc[nH]1`: the result was inactive.

As for `CC1(C)CCC[C@]2(C)[C@H]3CCO[C@]3(C)CC[C@@H]12`, the result was inactive.

With `CN(C)C(=O)Nc1ccc(Oc2ccc(Cl)cc2)cc1`, the outcome was inactive.

Regarding `CC(C)NCC(O)COc1ccc(CC(N)=O)cc1` (stereo not given), the result was inactive.

As to `NC(=S)NNC(N)=S`, the result was inactive.

Turning to `CCCC(C)C(O)CC` (stereo not given), the result was inactive.

In the case of `Cc1c(Cl)cccc1[N+](=O)[O-]`, the outcome was inactive.

Regarding `CN(c1nccc(=O)[nH]1)C1CCN(c2nc3ccccc3n2Cc2ccc(F)cc2)CC1`, the outcome was inactive.

Turning to `Cc1ccc(-c2ccccc2)cc1`, the outcome was inactive.

As for `CCCCCCCCCCCC(=O)OCC(O)CO` (stereo not given), the result was inactive.

Take `CS(=O)(=O)c1ccc(Cl)cc1`: the outcome was inactive.

Regarding `CCCCCCCCC=CCCCCCCCC1=NCCN1CCO`, the result was inactive.

Regarding `Cc1cc(S(=O)(=O)O)ccc1N=Nc1c(O)ccc2ccccc12`, the result was inactive.

The record behind these values is PubChem BioAssay (EPA / NIEHS).
